# Assay results published in PMC7862700, “An all-to-all approach to the identification of sequence-specific readers for epigenetic DNA modifications on cytosine”.
# Legend:
# Test in all cases: DAPPL (digital affinity profiling via proximity ligation, sequencing); 10 mM Tris-HCl pH 7.5, 50 mM NaCl, 1 mM DTT, 4% glycerol, room temperature, 30 min; GST-TFs on glutathione beads, 16-mer random dsDNA library, 0.1% formaldehyde crosslink after washing; high values mean tight binding
# FLI1 = biological target: T1, FLI1 (Homo sapiens, UniProt Q01543 1-452); details: protein: recombinant; tags: N-terminal GST; dsDNA, one strand shown
# T1 sequence: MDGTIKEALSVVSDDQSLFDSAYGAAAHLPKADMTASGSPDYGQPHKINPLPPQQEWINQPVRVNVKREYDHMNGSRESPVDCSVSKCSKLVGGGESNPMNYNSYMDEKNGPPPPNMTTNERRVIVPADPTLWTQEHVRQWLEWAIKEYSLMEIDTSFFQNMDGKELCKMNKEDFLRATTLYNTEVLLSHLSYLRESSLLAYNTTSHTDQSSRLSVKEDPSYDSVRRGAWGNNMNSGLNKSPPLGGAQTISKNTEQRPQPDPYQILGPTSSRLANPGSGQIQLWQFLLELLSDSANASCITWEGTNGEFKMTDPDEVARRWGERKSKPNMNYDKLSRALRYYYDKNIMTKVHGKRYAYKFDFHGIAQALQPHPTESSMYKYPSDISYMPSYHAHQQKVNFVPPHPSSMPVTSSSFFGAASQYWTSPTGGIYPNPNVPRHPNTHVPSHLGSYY
# Outline: (§1)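 A tag-only sample was pooled with DNA-barcoded human transcription factors that had been expressed in yeast as GST fusions and captured on glutathione beads. The pools were incubated for 30 min at room temperature with 200 nmole of a random double-stranded 16-mer DNA library in Tris/NaCl/DTT/glycerol buffer, then washed, crosslinked with 0.1% formaldehyde, proximity-ligated (BsaI/T4 ligase, 1 h, 37 °C), PCR-amplified and sequenced on an Illumina NextSeq500. Binding signal is each hexamer's read frequency for a factor divided by its frequency for the tag-only sample.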
# ELK1 = biological target: T2, ELK1 (Homo sapiens, UniProt P19419 1-428); details: protein: recombinant; tags: N-terminal GST; dsDNA, one strand shown
# T2 sequence: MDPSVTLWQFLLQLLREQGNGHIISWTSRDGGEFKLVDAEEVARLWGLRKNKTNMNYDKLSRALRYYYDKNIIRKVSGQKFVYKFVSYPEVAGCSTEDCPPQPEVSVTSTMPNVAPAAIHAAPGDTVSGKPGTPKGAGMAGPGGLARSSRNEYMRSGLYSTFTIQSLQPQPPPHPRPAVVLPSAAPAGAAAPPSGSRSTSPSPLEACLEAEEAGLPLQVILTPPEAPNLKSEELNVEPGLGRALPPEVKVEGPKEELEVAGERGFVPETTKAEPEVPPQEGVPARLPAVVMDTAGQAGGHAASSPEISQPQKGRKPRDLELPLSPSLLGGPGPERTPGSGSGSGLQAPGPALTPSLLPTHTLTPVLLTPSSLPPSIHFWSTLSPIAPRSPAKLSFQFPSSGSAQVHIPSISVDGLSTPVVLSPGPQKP
# Outline: as §1
# GABPA = biological target: T3, GABPA (Homo sapiens, UniProt Q06546 1-454); details: protein: recombinant; tags: N-terminal GST; dsDNA, one strand shown
# T3 sequence: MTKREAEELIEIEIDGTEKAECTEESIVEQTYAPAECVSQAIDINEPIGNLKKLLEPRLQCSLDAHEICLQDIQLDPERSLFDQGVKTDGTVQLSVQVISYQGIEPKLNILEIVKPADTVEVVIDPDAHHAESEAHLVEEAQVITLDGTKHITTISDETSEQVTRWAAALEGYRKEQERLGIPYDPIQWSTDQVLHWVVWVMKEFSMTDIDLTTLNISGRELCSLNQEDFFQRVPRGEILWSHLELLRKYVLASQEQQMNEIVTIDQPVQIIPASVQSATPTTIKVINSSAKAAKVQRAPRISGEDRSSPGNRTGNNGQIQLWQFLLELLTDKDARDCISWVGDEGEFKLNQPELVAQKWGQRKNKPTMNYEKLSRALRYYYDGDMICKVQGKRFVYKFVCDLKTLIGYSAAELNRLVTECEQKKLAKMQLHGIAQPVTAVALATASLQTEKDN
# Outline: as §1
# ERG = biological target: T4, ERG (Homo sapiens, UniProt P11308 1-479); details: protein: recombinant; tags: N-terminal GST; dsDNA, one strand shown
# T4 sequence: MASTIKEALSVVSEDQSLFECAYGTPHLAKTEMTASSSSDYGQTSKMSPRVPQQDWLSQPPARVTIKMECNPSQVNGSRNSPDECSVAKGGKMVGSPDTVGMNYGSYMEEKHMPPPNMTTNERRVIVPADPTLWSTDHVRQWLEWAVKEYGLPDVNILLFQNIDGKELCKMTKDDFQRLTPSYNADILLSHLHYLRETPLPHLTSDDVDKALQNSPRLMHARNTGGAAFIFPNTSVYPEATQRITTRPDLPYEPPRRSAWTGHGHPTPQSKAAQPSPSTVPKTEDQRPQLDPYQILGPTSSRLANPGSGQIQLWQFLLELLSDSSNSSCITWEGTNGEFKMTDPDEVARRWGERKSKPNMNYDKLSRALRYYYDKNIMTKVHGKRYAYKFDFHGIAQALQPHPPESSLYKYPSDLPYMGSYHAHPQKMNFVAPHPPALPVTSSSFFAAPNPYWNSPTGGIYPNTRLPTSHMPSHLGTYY
# Outline: as §1
# ELF1 = ELF1 (Homo sapiens, UniProt P32519 1-619); details: protein: recombinant; tags: N-terminal GST; dsDNA, one strand shown
# Outline: as §1
# EHF = biological target: T5, EHF (Homo sapiens, UniProt Q9NZC4 1-300); details: protein: recombinant; tags: N-terminal GST; dsDNA, one strand shown
# T5 sequence: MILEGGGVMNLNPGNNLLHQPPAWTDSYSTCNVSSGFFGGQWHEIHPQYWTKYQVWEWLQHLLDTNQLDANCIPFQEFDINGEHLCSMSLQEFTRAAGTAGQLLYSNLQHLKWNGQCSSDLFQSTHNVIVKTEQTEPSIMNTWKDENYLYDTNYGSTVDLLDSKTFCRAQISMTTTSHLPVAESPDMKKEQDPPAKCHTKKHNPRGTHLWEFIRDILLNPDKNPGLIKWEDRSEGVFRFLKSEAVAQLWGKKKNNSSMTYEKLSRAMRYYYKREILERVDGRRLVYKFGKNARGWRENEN
# Outline: as §1
# SPI1 = SPI1 (Homo sapiens, UniProt P17947 1-270); details: protein: recombinant; tags: N-terminal GST; dsDNA, one strand shown
# Outline: as §1
# SPIB = SPIB (Homo sapiens, UniProt Q01892 1-262); details: protein: recombinant; tags: N-terminal GST; dsDNA, one strand shown
# Outline: as §1
# ELK3 = biological target: T6, ELK3 (Homo sapiens, UniProt P41970 1-407); details: protein: recombinant; tags: N-terminal GST; dsDNA, one strand shown
# T6 sequence: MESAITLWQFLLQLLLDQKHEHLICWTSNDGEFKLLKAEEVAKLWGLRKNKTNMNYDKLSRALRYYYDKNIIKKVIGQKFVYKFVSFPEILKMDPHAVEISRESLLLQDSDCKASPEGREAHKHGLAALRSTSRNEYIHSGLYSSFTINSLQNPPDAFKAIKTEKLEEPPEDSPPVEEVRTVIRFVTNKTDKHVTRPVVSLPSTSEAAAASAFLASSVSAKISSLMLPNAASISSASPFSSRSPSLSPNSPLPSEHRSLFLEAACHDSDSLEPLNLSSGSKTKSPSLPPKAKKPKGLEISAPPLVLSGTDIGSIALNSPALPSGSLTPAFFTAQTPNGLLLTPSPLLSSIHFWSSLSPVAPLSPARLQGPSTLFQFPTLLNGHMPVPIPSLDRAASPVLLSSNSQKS
# Outline: as §1
# FEV = biological target: T7, FEV (Homo sapiens, UniProt Q99581 1-238); details: protein: recombinant; tags: N-terminal GST; dsDNA, one strand shown
# T7 sequence: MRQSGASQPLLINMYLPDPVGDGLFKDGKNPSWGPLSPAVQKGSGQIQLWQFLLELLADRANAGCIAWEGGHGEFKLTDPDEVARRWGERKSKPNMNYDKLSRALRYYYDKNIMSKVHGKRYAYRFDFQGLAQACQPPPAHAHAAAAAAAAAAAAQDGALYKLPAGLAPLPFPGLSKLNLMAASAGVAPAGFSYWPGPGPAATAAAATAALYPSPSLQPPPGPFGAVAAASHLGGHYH
# Outline: as §1
# ETV5 = ETV5 (Homo sapiens, UniProt P41161 1-510); details: protein: recombinant; tags: N-terminal GST; dsDNA, one strand shown
# Outline: as §1
# HSF1 = HSF1 (Homo sapiens, UniProt Q00613 1-529); details: protein: recombinant; tags: N-terminal GST; chain copies: 3; dsDNA, one strand shown
# Outline: as §1
# ELF4 = ELF4 (Homo sapiens, UniProt Q99607 1-663); details: protein: recombinant; tags: N-terminal GST; dsDNA, one strand shown
# Outline: as §1
# ELK4 = biological target: T8, ELK4 (Homo sapiens, UniProt P28324-2 1-405); details: protein: recombinant; tags: N-terminal GST; dsDNA, one strand shown
# T8 sequence: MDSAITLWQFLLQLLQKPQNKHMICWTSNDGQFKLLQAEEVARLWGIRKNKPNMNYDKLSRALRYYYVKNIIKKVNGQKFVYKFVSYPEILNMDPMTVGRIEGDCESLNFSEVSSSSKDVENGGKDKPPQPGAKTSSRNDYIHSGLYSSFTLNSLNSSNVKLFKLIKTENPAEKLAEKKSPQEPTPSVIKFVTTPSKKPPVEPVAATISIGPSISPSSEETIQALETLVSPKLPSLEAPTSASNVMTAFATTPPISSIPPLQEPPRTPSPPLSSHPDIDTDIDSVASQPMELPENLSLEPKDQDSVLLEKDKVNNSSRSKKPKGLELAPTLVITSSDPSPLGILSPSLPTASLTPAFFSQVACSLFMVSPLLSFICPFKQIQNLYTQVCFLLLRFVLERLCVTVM
# Outline: as §1
# ETV2 = biological target: T9, ETV2 (Homo sapiens, UniProt O00321 1-342); details: protein: recombinant; tags: N-terminal GST; dsDNA, one strand shown
# T9 sequence: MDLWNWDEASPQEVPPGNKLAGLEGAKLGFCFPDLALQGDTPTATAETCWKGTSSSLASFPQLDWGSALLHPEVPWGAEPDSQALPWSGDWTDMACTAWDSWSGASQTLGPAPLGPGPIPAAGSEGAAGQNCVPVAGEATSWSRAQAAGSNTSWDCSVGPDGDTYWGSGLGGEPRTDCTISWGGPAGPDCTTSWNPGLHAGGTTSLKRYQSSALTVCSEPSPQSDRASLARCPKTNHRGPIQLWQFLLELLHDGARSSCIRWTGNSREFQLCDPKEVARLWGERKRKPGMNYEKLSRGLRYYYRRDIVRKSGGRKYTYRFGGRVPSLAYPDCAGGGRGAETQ
# Outline: as §1
# ELF3 = biological target: T10, ELF3 (Homo sapiens, UniProt P78545 1-371); details: protein: recombinant; tags: N-terminal GST; dsDNA, one strand shown
# T10 sequence: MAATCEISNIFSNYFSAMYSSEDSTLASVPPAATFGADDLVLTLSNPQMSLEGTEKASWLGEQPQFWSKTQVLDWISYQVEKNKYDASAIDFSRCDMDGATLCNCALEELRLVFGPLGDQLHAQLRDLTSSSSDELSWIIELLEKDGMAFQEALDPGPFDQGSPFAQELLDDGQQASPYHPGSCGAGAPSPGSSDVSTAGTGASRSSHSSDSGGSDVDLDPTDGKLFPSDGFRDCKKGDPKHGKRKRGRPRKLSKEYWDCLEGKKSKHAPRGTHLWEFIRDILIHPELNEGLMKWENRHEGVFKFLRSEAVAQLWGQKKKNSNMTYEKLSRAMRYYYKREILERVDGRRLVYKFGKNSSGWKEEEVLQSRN
# Outline: as §1
# CRX = CRX (Homo sapiens, UniProt O43186 1-299); details: protein: recombinant; tags: N-terminal GST; dsDNA, one strand shown
# Outline: as §1
# ETV1 = ETV1 (Homo sapiens, UniProt P50549 1-477); details: protein: recombinant; tags: N-terminal GST; dsDNA, one strand shown
# Outline: as §1
# Chain of HSF1 (Q00613 whole entry): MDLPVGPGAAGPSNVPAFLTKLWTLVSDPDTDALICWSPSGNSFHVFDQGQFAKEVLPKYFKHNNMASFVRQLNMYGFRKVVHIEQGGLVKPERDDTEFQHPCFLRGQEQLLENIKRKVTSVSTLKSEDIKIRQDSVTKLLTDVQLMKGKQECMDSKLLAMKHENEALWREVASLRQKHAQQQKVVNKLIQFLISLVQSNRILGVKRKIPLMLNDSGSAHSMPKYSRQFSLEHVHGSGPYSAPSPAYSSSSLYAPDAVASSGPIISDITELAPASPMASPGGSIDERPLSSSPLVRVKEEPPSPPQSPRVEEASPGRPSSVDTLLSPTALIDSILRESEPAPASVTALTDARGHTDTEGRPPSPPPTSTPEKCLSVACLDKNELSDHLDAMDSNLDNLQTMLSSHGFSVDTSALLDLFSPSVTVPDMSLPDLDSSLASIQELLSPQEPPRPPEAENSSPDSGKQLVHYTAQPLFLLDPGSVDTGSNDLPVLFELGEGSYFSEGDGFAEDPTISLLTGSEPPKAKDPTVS
# Chain of SPIB (Q01892 whole entry): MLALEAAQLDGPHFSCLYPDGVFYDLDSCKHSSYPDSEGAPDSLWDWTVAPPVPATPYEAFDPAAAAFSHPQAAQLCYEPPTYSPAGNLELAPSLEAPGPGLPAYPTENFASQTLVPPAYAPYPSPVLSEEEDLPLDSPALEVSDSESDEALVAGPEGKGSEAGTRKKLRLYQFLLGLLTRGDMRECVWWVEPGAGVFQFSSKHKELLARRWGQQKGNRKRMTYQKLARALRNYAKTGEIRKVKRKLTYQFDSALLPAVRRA
# Chain of ELF1 (P32519 whole entry): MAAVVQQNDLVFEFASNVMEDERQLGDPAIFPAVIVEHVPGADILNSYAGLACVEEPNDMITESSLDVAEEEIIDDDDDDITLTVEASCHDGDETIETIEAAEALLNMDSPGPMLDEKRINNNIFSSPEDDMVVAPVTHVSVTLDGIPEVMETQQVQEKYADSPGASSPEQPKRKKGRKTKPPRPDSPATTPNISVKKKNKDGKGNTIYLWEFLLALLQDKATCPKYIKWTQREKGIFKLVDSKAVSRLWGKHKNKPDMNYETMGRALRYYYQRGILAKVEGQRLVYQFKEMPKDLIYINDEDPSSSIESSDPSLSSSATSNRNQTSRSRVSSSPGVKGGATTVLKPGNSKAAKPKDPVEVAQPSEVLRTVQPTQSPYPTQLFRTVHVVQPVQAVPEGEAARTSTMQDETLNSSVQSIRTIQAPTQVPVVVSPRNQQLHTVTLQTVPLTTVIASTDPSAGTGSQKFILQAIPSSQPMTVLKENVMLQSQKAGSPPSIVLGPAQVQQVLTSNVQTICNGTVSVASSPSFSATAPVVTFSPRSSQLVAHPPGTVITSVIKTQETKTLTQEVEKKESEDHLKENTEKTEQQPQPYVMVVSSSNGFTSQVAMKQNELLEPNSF
# Chain of ETV5 (P41161 whole entry): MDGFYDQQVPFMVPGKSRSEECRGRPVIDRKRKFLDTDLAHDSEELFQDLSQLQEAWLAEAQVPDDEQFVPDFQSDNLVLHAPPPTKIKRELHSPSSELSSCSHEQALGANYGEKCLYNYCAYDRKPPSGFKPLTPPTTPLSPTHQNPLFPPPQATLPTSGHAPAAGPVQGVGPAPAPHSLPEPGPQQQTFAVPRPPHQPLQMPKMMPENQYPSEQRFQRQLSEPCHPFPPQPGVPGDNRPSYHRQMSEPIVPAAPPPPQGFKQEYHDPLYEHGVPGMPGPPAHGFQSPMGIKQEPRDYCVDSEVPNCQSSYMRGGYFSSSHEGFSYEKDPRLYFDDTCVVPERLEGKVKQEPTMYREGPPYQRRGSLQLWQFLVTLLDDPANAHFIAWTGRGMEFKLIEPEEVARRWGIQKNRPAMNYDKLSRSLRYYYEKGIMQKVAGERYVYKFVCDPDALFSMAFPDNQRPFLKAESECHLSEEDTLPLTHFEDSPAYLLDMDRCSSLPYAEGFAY
# Chain of CRX (O43186 whole entry): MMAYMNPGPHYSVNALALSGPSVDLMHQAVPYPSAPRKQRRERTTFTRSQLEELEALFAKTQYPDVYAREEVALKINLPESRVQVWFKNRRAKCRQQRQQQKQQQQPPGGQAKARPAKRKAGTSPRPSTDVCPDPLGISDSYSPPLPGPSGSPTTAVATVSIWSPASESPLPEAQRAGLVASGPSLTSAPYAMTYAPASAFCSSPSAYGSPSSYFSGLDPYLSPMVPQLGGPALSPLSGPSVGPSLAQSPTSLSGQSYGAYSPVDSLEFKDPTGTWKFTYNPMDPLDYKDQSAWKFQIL
# Chain of ETV1 (P50549 whole entry): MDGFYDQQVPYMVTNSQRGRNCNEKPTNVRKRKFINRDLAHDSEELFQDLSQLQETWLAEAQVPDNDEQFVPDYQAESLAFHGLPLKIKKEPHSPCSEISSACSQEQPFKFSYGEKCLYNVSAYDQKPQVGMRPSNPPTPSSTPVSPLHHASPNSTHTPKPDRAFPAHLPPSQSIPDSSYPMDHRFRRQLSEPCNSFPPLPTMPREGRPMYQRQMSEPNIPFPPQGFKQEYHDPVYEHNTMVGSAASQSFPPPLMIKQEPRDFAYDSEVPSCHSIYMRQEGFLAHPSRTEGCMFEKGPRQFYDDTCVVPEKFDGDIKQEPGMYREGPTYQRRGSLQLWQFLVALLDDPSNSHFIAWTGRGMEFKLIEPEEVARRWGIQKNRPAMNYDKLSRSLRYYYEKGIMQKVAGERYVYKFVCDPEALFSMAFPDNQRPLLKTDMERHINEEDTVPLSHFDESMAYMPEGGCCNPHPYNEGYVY
# Chain of ELF4 (Q99607 whole entry): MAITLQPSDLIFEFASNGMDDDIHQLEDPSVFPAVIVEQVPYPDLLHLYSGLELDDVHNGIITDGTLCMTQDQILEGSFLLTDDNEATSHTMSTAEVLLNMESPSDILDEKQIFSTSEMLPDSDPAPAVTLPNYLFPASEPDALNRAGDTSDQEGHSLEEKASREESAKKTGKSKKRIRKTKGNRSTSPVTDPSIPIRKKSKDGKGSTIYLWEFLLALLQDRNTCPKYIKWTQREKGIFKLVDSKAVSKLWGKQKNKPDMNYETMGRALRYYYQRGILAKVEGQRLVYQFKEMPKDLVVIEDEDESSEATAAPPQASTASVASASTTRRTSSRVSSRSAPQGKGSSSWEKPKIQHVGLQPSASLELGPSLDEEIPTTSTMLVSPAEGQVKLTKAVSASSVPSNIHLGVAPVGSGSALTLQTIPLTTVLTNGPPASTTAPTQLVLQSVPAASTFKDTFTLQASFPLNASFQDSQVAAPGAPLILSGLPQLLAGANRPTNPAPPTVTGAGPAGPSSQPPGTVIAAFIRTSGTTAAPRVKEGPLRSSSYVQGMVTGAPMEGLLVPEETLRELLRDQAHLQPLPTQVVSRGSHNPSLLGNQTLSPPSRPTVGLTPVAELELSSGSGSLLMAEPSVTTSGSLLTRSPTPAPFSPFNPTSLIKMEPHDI
sequence,measurement,setting,value
GTAATC,binding signal,FLI1,"1.16 fold enrichment (6-mer frequency, TF over GST control)"
same,binding signal,ELK1,"1.14 fold enrichment (6-mer frequency, TF over GST control)"
same,binding signal,GABPA,"1.32 fold enrichment (6-mer frequency, TF over GST control)"
same,binding signal,ERG,"1.08 fold enrichment (6-mer frequency, TF over GST control)"
same,binding signal,ELF1,"1.16 fold enrichment (6-mer frequency, TF over GST control)"
same,binding signal,EHF,"1.19 fold enrichment (6-mer frequency, TF over GST control)"
same,binding signal,SPI1,"1.13 fold enrichment (6-mer frequency, TF over GST control)"
same,binding signal,SPIB,"1.09 fold enrichment (6-mer frequency, TF over GST control)"
same,binding signal,ELK3,"1.11 fold enrichment (6-mer frequency, TF over GST control)"
same,binding signal,FEV,"1.1 fold enrichment (6-mer frequency, TF over GST control)"
same,binding signal,ETV5,"1.22 fold enrichment (6-mer frequency, TF over GST control)"
same,binding signal,HSF1,"1.92 fold enrichment (6-mer frequency, TF over GST control)"
same,binding signal,ELF4,"1.14 fold enrichment (6-mer frequency, TF over GST control)"
same,binding signal,ELK4,"1.16 fold enrichment (6-mer frequency, TF over GST control)"
same,binding signal,ETV2,"1.11 fold enrichment (6-mer frequency, TF over GST control)"
same,binding signal,ELF3,"1.21 fold enrichment (6-mer frequency, TF over GST control)"
same,binding signal,CRX,"3.14 fold enrichment (6-mer frequency, TF over GST control)"
same,binding signal,ETV1,"1.02 fold enrichment (6-mer frequency, TF over GST control)"
